In the library only some 4.8% were active in any assay of this set; here they are far more common.
DAX1 inh-1: inhibitors of human orphan nuclear receptor DAX1 (NR0B1) | P51843 | HEK293 Gal4-DAX1 luciferase reporter, luminescence | inhibition, % at 6.75 µM | 0.99% of 340,000 active;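 active = inhibition above the mean over all tested compounds plus 3 SD, cut at about 4.2% in these data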;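 note: inhibition shows as a rise in luminescence from relieved DAX1 repression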
hcDAF-12 act: activates DAF-12 receptor from parasite H. contortus; HEK293 hcDAF-12 lit1-tk-luc reporter, luminescence; 0% DMSO, 100% Δ7-dafachronic acid; activation, % at 6.8 µM; 1.4% of 370,000 active; AID 652067;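 active = activation above the mean of all tested compounds plus 3 SD, cut at about 5.5% in these data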
DAX1 inh-2: blocks DAX1 repression of SF-1 activated StAR promoter; HEK293T StAR-luciferase reporter, SF-1/DAX-1 repression relief; inhibition, % at 6.8 µM; 1.1% of 370,000 active; AID 652010;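 active = inhibition above the mean over all tested compounds plus 3 SD, cut at about 3.6% in these data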;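 note: higher inhibition means more luminescence from relief of DAX-1 repression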
ssDAF12 agonist: S. stercoralis DAF-12 activation, primary screen; HEK293 ssDAF-12/GRIP1 lit1-tk-luc reporter, luminescence; % of 3 µM dafachronic acid response; activation, % at 6.8 µM; 1% of 370,000 active;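 active = activation above the mean over all tested compounds plus 3 SD, cut at about 0.9% in these data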
hgDAF12 agonist: activates the H. glycines DAF-12 receptor ligand-binding domain; AID 687014; HEK293 GAL4-hgDAF12 UAS-luciferase reporter, agonist luminescence; normalized to butyrate control; 1.8% of 370,000 active; activation, % at 6.8 µM;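 active = activation above a cutoff set at the mean of all screened compounds plus 3 SD, cut at about 10% in these data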
SMARCA2 act: increases SMARCA2 function in MMTV reporter cells; MG213 cells, MMTV-luciferase reporter, dexamethasone, overnight; activation, % at 9.1 µM; 1% of 370,000 active; AID 652017; in the data active = activation above about 7.8%
LXR ag: LXR-beta agonism as hcDAF-12 counter-screen | activation, % at 6.8 µM | shares compounds with hcDAF-12 act | 3,400 tested, under 10 active | HEK293 Gal4-LXR tk-luc reporter, luminescence, 24 h; normalized: DMSO 0%, positive control 100%;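 active = mean percent activation of the reporter above a cutoff set as the average over tested compounds plus their standard deviation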
Target sequence (P55055 whole entry, looked up, the tested form may be a part): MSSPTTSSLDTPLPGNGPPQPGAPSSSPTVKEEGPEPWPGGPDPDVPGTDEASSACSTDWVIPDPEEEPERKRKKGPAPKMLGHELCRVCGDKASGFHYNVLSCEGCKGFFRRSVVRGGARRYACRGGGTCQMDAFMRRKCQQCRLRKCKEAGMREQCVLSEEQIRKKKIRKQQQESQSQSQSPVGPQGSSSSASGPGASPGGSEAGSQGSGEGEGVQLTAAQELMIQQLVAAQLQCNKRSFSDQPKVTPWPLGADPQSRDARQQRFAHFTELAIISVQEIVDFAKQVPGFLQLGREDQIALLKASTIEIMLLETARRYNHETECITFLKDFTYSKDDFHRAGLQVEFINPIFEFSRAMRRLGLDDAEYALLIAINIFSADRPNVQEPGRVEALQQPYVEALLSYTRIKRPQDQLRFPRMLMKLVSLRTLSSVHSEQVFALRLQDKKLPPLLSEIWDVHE
hcDAF12 ag: hcDAF-12 agonism, confirmation assay; shares compounds with hcDAF-12 act; HEK293 hcDAF-12 lit1-tk-luc reporter, luminescence; % of Δ7-dafachronic acid response; activation, % at 6.8 µM; 61% of 3,400 active; AID 743032;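 active = mean activation across triplicate tests above the threshold derived from the earlier primary screen, cut at about 5.5% in these data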
hgDAF12 conf: confirmation of H. glycines DAF-12 agonists. shares compounds with hgDAF12 agonist. HEK293 GAL4-hgDAF12 luciferase reporter, agonist mode; percent of butyrate response. activation, % at 6.8 µM. 80% of 3,300 active;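 active = mean activation over triplicate wells above the hit cutoff derived from the earlier primary screen, cut at about 11% in these data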
LXR ag 2: LXR-beta agonism as DAF-12 counter-screen; shares compounds with hgDAF12 agonist; HEK293 Gal4-LXR luciferase reporter, 24 h; activation, % at 6.8 µM; 3,300 tested, under 10 active;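 active = mean activation of the triplicate above a set limit carried over from the primary screen, none filed active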
Each line names hits and unclear results; the compound was inactive in the other large screens (follow-up assays come after a bar, where shown).

c1cncc(CNc2nc(N3CCOCC3)nc(N3CCOCC3)n2)c1	none
O=C1CC(NS(=O)(=O)c2ccc(F)cc2)CN1c1ccc2c(c1)OCCO2 (stereo not given)	none
O=C(Nc1nccs1)c1ccc(Br)cc1	none
Cc1nn(Cc2cccc(C(=O)Nc3ccn(Cc4ccccc4)n3)c2)c(C)c1[N+](=O)[O-]	none (no result: hcDAF-12 act, DAX1 inh-2, ssDAF12 agonist, hgDAF12 agonist, SMARCA2 act)
CCCc1nc2c3ccccc3ccn2c1Cc1ccccc1	hcDAF-12 act 7.0, DAX1 inh-2 4.1, ssDAF12 agonist 1.3, hgDAF12 agonist 23 (no result: DAX1 inh-1) | LXR ag inactive | hcDAF12 ag 12 | hgDAF12 conf 16 | LXR ag 2 inactive
Oc1c(-c2cc(-c3ccco3)[nH]n2)ccc2ccccc12	hcDAF-12 act 13, DAX1 inh-2 3.6, ssDAF12 agonist 2.6, hgDAF12 agonist 20 | LXR ag inactive | hcDAF12 ag 15 | hgDAF12 conf 25 | LXR ag 2 inactive
Cc1c(/C(O)=C2/C(=O)C(=O)N(Cc3cccnc3)C2c2cccs2)cnn1-c1ccccc1 (stereo not given)	none
Cc1ccnc(NC(=O)c2cc3cc(F)ccc3s2)c1	hcDAF-12 act 9.9, ssDAF12 agonist 2.4, hgDAF12 agonist 22 | LXR ag inactive | hcDAF12 ag 8.4 | hgDAF12 conf 19 | LXR ag 2 inactive
Clc1nc2ccccc2cc1/C=N/Nc1nc2ccccc2[nH]1	hcDAF-12 act 9.3, ssDAF12 agonist 1.7, hgDAF12 agonist 14 | LXR ag inactive | hcDAF12 ag 14 | hgDAF12 conf 17 | LXR ag 2 inactive
COC(=O)c1ccc(N=NNc2cccc(Br)c2)cc1	hcDAF-12 act 7.9, hgDAF12 agonist 15 | LXR ag inactive | hcDAF12 ag 7.1 | hgDAF12 conf 16 | LXR ag 2 inactive
COc1ccc(C(CNC(=O)c2cccc(S(=O)(=O)N3CCOCC3)c2)N2CCCC2)cc1 (stereo not given)	none
Cc1ccc(C=NNc2ccc([N+](=O)[O-])cn2)cc1	DAX1 inh-1 4.8, hcDAF-12 act 7.4, hgDAF12 agonist 18 | LXR ag inactive | hcDAF12 ag inactive | hgDAF12 conf 13 | LXR ag 2 inactive
CCSc1cc(C)nc2c(-c3ccccc3)cnn12	hcDAF-12 act 13, DAX1 inh-2 4.0, ssDAF12 agonist 2.4, hgDAF12 agonist 18 | LXR ag inactive | hcDAF12 ag 11 | hgDAF12 conf 15 | LXR ag 2 inactive
Cc1cc(OC(C(=O)O)c2ccccc2)c2c(C)c(Cc3ccccc3)c(=O)oc2c1 (stereo not given)	none
CCOc1ccc(NC(=O)c2ccc(N)cc2)cc1	none
CCc1ccc(C2C(C#N)=C(N)OC3=C2C(=O)CCC3)s1 (stereo not given)	none
O=[N+]([O-])c1ccc(Cl)c(S(=O)(=O)Nc2ccc3cn[nH]c3c2)c1	none
COc1ccc2nc(SCC(C)=O)c(C#N)cc2c1	DAX1 inh-1 5.9, hcDAF-12 act 12, DAX1 inh-2 3.9, ssDAF12 agonist 2.5, hgDAF12 agonist 19 | LXR ag inactive | hcDAF12 ag 11 | hgDAF12 conf 25 | LXR ag 2 inactive
Oc1[nH]c2ccccc2c1N=Nc1ccccc1F	hcDAF-12 act 12, hgDAF12 agonist 16 | LXR ag inactive | hcDAF12 ag 14 | hgDAF12 conf 21 | LXR ag 2 inactive
O=C(CN1CCN(c2ccc(O)cc2)CC1)Nc1cc([N+](=O)[O-])ccc1Cl	none
Clc1ccccc1-c1nnc(-c2cccs2)o1	DAX1 inh-1 9.4, hcDAF-12 act 11, ssDAF12 agonist 1.0, hgDAF12 agonist 20 | LXR ag inactive | hcDAF12 ag 8.1 | hgDAF12 conf 24 | LXR ag 2 inactive
O=C(O)c1ccccc1C(=O)Nc1ccc(-n2ccc(C(F)(F)F)n2)cc1	none
Cc1[nH]c2ccccc2c1/C=C/c1nc2ccccc2c(=O)[nH]1	hcDAF-12 act 6.9, DAX1 inh-2 4.4, hgDAF12 agonist 14 | LXR ag inactive | hcDAF12 ag 5.8 | hgDAF12 conf 18 | LXR ag 2 inactive
Cc1ccc(C(=O)Nc2ncc(C)s2)s1	hcDAF-12 act 6.8, hgDAF12 agonist 17 | LXR ag inactive | hcDAF12 ag 6.3 | hgDAF12 conf 18 | LXR ag 2 inactive
COc1ccccc1-c1noc(-c2cccs2)n1	hcDAF-12 act 8.7, hgDAF12 agonist 19 | LXR ag inactive | hcDAF12 ag inactive | hgDAF12 conf 23 | LXR ag 2 inactive
COc1ccc2[nH]c(C(=O)Nc3cccc(C)n3)cc2c1	hcDAF-12 act 7.9, DAX1 inh-2 3.7, ssDAF12 agonist 0.9, hgDAF12 agonist 15 (no result: DAX1 inh-1) | LXR ag inactive | hcDAF12 ag 6.2 | hgDAF12 conf 22 | LXR ag 2 inactive
Cn1c(=O)[nH]c(=O)c2c1nc(N1CCCCC1)n2CCSc1nc2ccccc2o1	none
Clc1ccccc1Nc1nc(-c2cccnc2)cs1	DAX1 inh-1 9.5, hcDAF-12 act 11, DAX1 inh-2 3.7, ssDAF12 agonist 1.1, hgDAF12 agonist 34 | LXR ag inactive | hcDAF12 ag 7.3 | hgDAF12 conf 24 | LXR ag 2 inactive
CCOc1ncccc1C(=O)OCC(=O)Nc1ccc(-c2nc3ccc(C)cc3s2)cc1	hcDAF-12 act 7.5, DAX1 inh-2 4.4, ssDAF12 agonist 1.0, hgDAF12 agonist 18 | LXR ag inactive | hcDAF12 ag 5.7 | hgDAF12 conf 18 | LXR ag 2 inactive
O=C1C=C(Nc2ccccc2)c2ccccc2C1=O	none
COc1ccc(-c2csc(-n3cccn3)n2)cc1	hcDAF-12 act 7.0, hgDAF12 agonist 14 | LXR ag inactive | hcDAF12 ag inactive | hgDAF12 conf 18 | LXR ag 2 inactive
CC1(C)Cc2cccc(OCC(=O)NCCc3ccc(S(N)(=O)=O)cc3)c2O1	none
Clc1cccc(Cc2c(-c3cccc(Br)c3)nc3ccc(Br)cn23)c1	none (no result: DAX1 inh-1)
O=C(COc1ccc(Br)cc1Cl)NC(=O)NC1CCCC1	none
CC(=O)c1cccc(NC(=O)Nc2ccccc2)c1	none
NC(=O)CC1NC(=O)c2cc([N+](=O)[O-])cc(I)c2OCCC(C(N)=O)NC(=O)[C@@H]2CCCN2C1=O (stereo not given in full)	none (no result: DAX1 inh-1)
Clc1ccccc1Nc1nnc(-c2ccncc2)s1	hcDAF-12 act 11, DAX1 inh-2 4.4, hgDAF12 agonist 17 | LXR ag inactive | hcDAF12 ag 6.7 | hgDAF12 conf 17 | LXR ag 2 inactive
